Laboratory results as given in the supplement of paper PMC12645437, “Orthogonal IMiD-Degron Pairs Induce Selective Protein Degradation in Cells” (ACS Chemical Biology, 2025).
The full ranking holds about 8,300 sequences; the median of “log2 fold change of degron read counts, EGFP-low vs EGFP+ sorted cells (limma voom), compound-induced degradation” is about -1.1, and the highest 2% start at about 3.2. Only a selection was taken, and the highest values are over-represented in it overall.

T1: CRBN, Q96SW2
T1 chain: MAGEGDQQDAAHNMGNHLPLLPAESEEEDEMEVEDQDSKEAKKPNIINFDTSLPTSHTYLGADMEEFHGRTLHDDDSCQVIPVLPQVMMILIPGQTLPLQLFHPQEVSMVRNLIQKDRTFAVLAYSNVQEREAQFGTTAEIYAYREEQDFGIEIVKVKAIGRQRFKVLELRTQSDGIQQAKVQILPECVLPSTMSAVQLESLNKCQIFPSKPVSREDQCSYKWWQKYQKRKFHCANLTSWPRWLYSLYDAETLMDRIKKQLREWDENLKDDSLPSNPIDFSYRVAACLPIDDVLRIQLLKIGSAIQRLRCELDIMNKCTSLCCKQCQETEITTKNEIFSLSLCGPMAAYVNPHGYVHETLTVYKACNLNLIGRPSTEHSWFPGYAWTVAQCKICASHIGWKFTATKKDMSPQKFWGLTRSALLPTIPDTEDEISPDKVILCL


Target: T1, CRBN, Q96SW2
Experiment: log2 fold change of degron read counts, EGFP-low vs EGFP+ sorted cells (limma voom), compound-induced degradation; higher = more compound-induced degradation of the degron-EGFP fusion; degrons are variants of IKZF1/3 zinc finger 2; compound dose not given here
Details: Jurkat, 18 h
[1] = compound: compound 19 (5-tert-butyl-thalidomide)
[2] = compound: compound 22 (5-morpholino-thalidomide)
[3] = compound: compound 33 (diphenyl IMiD analogue)
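Note: pooled lentiviral library of zinc finger degron-EGFP fusions in mCherry-positive Jurkat cells, FACS-sorted after compound exposure, with degron abundance counted by next-generation sequencing.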

Sequence | log2 fold change of degron read counts [1] | log2 fold change of degron read counts [2] | log2 fold change of degron read counts [3] | log2 fold change of degron read counts (compound: thalidomide)
FVCEICGRRFTQKGNLLRHIKL [46F_47V_49E_50I_52G_53R_54R_55F_67L_, Q9UKT9] | -1.38 | -0.295 | -0.924 | 1.44
LWCPICGFICTQKGNLLRHIKL [46L_47W_49P_50I_52G_53F_54I_55C_67L_, Q9UKT9] | 2.27 | 2.7 | 2.35 | 1.24
FNCEQCGAQFTQKGNLLRHIKL [46F_47N_49E_50Q_52G_53A_54Q_55F_67L_, Q9UKT9] | -1.51 | -2.31 | -2.13 | -2.22
LTCNQCGFMCTQKGNLLRHIKL [46L_47T_49N_50Q_52G_53F_54M_55C_67L_, Q9UKT9] | -2.05 | -1.99 | -2.04 | -1.23
FFCNQCGAKFTQKGNLLRHIKL [46F_47F_49N_50Q_52G_53A_54K_55F_67L_, Q9UKT9] | -0.805 | -0.929 | -1.59 | -1.91
FDCNVCGAPFTQKGNLLRHIKL [46F_47D_49N_50V_52G_53A_54P_55F_67L_, Q9UKT9] | -1.08 | -1.02 | -1.22 | -0.873
LSCEICGFRCTQKGNLLRHIKL [46L_47S_49E_50I_52G_53F_54R_55C_67L_, Q9UKT9] | 2.82 | 2.76 | 0.517 | 1.83
LGCEICGFRCTQKGNLLRHIKL [46L_47G_49E_50I_52G_53F_54R_55C_67L_, Q9UKT9] | 2.14 | 1.52 | -0.383 | 0.468
LCCEICGFRCTQKGNLLRHIKL [46L_47C_49E_50I_52G_53F_54R_55C_67L_, Q9UKT9] | 2.36 | 2.33 | 1.37 | 2.65
LACEICGFRCTQKGNLLRHIKL [46L_47A_49E_50I_52G_53F_54R_55C_67L_, Q9UKT9] | 3.5 | 2.79 | 0.159 | 1.41
LWCEICGFRCTQKGNLLRHIKL [46L_47W_49E_50I_52G_53F_54R_55C_67L_, Q9UKT9] | 3.39 | 3.5 | 2.48 | 1.8
LNCEICGFRCTQKGNLLRHIKL [46L_47N_49E_50I_52G_53F_54R_55C_67L_, Q9UKT9] | 1.31 | 0.0636 | -0.877 | 0.378
LMCEICGFRCTQKGNLLRHIKL [46L_47M_49E_50I_52G_53F_54R_55C_67L_, Q9UKT9] | 0.992 | 0.81 | 2.15 | 2.41
LHCEICGFRCTQKGNLLRHIKL [46L_47H_49E_50I_52G_53F_54R_55C_67L_, Q9UKT9] | 2.71 | 2.4 | 1.3 | 1.88
LTCEICGFRCTQKGNLLRHIKL [46L_47T_49E_50I_52G_53F_54R_55C_67L_, Q9UKT9] | 1.66 | 2.1 | 1.15 | 2.73
LYCEICGFRCTQKGNLLRHIKL [46L_47Y_49E_50I_52G_53F_54R_55C_67L_, Q9UKT9] | 3.55 | 3.9 | 2.17 | 1.9
LVCEICGFRCTQKGNLLRHIKL [46L_47V_49E_50I_52G_53F_54R_55C_67L_, Q9UKT9] | 2.5 | 2.55 | 1.39 | 3.28
LDCEICGFRCTQKGNLLRHIKL [46L_47D_49E_50I_52G_53F_54R_55C_67L_, Q9UKT9] | 0.949 | -0.499 | -0.616 | 0.426
FQCNQCGREFTQKGNLLRHIKL [46F_47Q_49N_50Q_52G_53R_54E_55F_67L_, Q9UKT9] | -3.47 | -3.04 | -3.68 | -2.95
FDCEQCGACFTQKGNLLRHIKL [46F_47D_49E_50Q_52G_53A_54C_55F_67L_, Q9UKT9] | -1.94 | -2.86 | -2.08 | -2.3

Sequence | log2 fold change of degron read counts [1] | log2 fold change of degron read counts [2] | log2 fold change of degron read counts [3] | log2 fold change of degron read counts (compound: thalidomide)
FGCDICGAAFTQKGNLLRHIKL [46F_47G_49D_50I_52G_53A_54A_55F_67L_, Q9UKT9] | 1.51 | 0.584 | 0.961 | -0.234
LLCPICGFPCTQKGNLLRHIKL [46L_47L_49P_50I_52G_53F_54P_55C_67L_, Q9UKT9] | -0.669 | 1.1 | 1.61 | 2.14
FDCNQCGATFTQKGNLLRHIKL [46F_47D_49N_50Q_52G_53A_54T_55F_67L_, Q9UKT9] | -2.56 | -3.15 | -3.02 | -2.62
FWCPICGHRFTQKGNLLRHIKL [46F_47W_49P_50I_52G_53H_54R_55F_67L_, Q9UKT9] | -0.606 | 0.31 | -0.595 | -0.478
LACNQCGFFCTQKGNLLRHIKL [46L_47A_49N_50Q_52G_53F_54F_55C_67L_, Q9UKT9] | -0.913 | -1.22 | -1.37 | -0.847
FHCEICGRPFTQKGNLLRHIKL [46F_47H_49E_50I_52G_53R_54P_55F_67L_, Q9UKT9] | 1.69 | 0.386 | 0.306 | -0.468
FTCSVCGHSFTQKGNLLRHIKL [46F_47T_49S_50V_52G_53H_54S_55F_67L_, Q9UKT9] | -2.98 | -3.17 | -2.89 | -2.9
FWCEVCGADFTQKGNLLRHIKL [46F_47W_49E_50V_52G_53A_54D_55F_67L_, Q9UKT9] | -0.303 | 0.852 | -0.582 | -1.26
FYCEVCGADFTQKGNLLRHIKL [46F_47Y_49E_50V_52G_53A_54D_55F_67L_, Q9UKT9] | 0.695 | 1.02 | 0.125 | -1.36
FICEVCGARFTQKGNLLRHIKL [46F_47I_49E_50V_52G_53A_54R_55F_67L_, Q9UKT9] | 0.108 | 2.04 | 1.51 | 2.6
FDCEVCGARFTQKGNLLRHIKL [46F_47D_49E_50V_52G_53A_54R_55F_67L_, Q9UKT9] | 3.09 | 1.52 | 0.571 | 2.08
FECEVCGARFTQKGNLLRHIKL [46F_47E_49E_50V_52G_53A_54R_55F_67L_, Q9UKT9] | 1.13 | -0.689 | 1.27 | 3.29
FWCEVCGALFTQKGNLLRHIKL [46F_47W_49E_50V_52G_53A_54L_55F_67L_, Q9UKT9] | 2.17 | 2.69 | 1.86 | -0.0715
FCCEVCGARFTQKGNLLRHIKL [46F_47C_49E_50V_52G_53A_54R_55F_67L_, Q9UKT9] | 3.05 | 3.02 | 1.45 | 2.9
FFCEVCGALFTQKGNLLRHIKL [46F_47F_49E_50V_52G_53A_54L_55F_67L_, Q9UKT9] | 2.55 | 2.63 | 1.79 | 0.407
FYCEVCGALFTQKGNLLRHIKL [46F_47Y_49E_50V_52G_53A_54L_55F_67L_, Q9UKT9] | 3.18 | 3.03 | 2.24 | 0.431
FYCEVCGARFTQKGNLLRHIKL [46F_47Y_49E_50V_52G_53A_54R_55F_67L_, Q9UKT9] | 3.84 | 3.8 | 2.26 | 1.95
FWCEVCGARFTQKGNLLRHIKL [46F_47W_49E_50V_52G_53A_54R_55F_67L_, Q9UKT9] | 3.36 | 3.82 | 1.63 | 1.59
FFCEVCGARFTQKGNLLRHIKL [46F_47F_49E_50V_52G_53A_54R_55F_67L_, Q9UKT9] | 3.78 | 3.71 | 1.69 | 2.19
